Shown are actives, neighbours in structure and some others; about 2.2% of the full set was active somewhere.
TrxR1 substrate: substrates of rat thioredoxin reductase 1 | 390,000 compounds, 0.01% hits | Potency, µM (highest dose often 114 µM), for inactives: at the highest dose activity change, negative = substrate turnover | O89049 | purified TrxR1 substrate turnover, NADPH consumption readout; note: potency is the fitted concentration of half-maximal effect; % is set by controls: 0 for no effect and ±100 for the full control effect; nearly all actives have a fitted effect of over 50% in size
Target sequence (O89049 whole entry, looked up): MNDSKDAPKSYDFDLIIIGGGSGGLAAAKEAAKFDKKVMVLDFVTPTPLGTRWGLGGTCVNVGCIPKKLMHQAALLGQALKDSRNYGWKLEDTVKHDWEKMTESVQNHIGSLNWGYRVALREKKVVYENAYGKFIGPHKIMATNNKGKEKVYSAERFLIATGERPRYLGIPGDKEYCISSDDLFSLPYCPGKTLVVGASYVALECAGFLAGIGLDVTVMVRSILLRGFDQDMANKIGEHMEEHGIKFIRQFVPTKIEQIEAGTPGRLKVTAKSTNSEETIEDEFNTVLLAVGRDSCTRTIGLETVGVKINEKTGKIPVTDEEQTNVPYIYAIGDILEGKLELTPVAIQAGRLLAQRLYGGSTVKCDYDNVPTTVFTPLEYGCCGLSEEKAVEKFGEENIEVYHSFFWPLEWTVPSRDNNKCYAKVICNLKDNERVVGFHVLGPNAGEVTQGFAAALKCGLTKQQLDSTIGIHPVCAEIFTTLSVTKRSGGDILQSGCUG
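Rat TrxR1, dispensed at 90 nM, was prereduced with 400 uM NADPH (final) for 5 min at ~22 deg C, then incubated with compound 15 min before 400 uM selenite. A first-read NADPH fluorescence drop versus no-compound background flagged substrates.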
mIDH1 inhibitor: inhibitors of human mutant IDH1 R132H. O75874. IDH1-R132H enzyme, NADPH consumption, diaphorase/resazurin fluorescence. Potency, µM (top dose mostly 76.6 µM), for the others: at the highest dose activity change, negative = inhibition, most hits filed as inhibitors. 390,000 compounds, 0.093% hits; note: potency is the fitted concentration of half-maximal effect; % is set by controls: 0 for no effect and ±100 for the full control effect; nearly all actives have a fitted effect of over 65% in size
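IDH1-R132H (0.5 ug/mL dispensed) in pH 7.5 Tris buffer was preincubated 30 min with compound, then given a substrate mix of 0.016 mM NADPH and 2 mM alpha-KG for 80 min at room temperature; remaining NADPH was read by diaphorase/resazurin fluorescence.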
TrxR1 inh: inhibitors of rat thioredoxin reductase 1; O89049; recombinant rTrxR1, NADPH fluorescence consumption, selenite substrate; Potency, µM (top dose mostly 114 µM), without a hit: top-dose activity change, negative = inhibition, actives largely listed as inhibitors; 390,000 compounds, 1% hits; note: potency is the fitted concentration of half-maximal effect; % is set by controls: 0 for no effect and ±100 for the full control effect; nearly all actives have a fitted effect of over 65% in size
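Rat TrxR1 (90 nM in the dispensed reagent) was pre-reduced with 400 uM NADPH for 5 min at room temperature, then incubated with compound for 15 min. After 400 uM selenite was added, NADPH fluorescence (Ex 340/Em 450 nm) was followed for 8 min.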
BRCA1 expr act: activators of BRCA1 expression; MCF7-BRCA1-FFLuc reporter, luminescence, 48 h; response scale: scaled: vehicle 0%, 10 µM genistein 100%; Potency, µM (series often up to 46.1 µM), without a hit: at the highest dose activation, hits mostly activators; 380,000 compounds, 1.1% hits; AID 624202; note: potency is the fitted concentration of half-maximal effect; nearly all actives have a fitted effect of over 80% in size
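MCF7 cells carrying a BRCA1-firefly luciferase reporter (2000 cells/well, phenol-red free MEM) were attached for 2 h at 37 °C, then given compounds for 48 h. Luminescence was read 15 min after luciferase reagent; activity normalized to genistein (10 microM) and DMSO.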
IL2 activator: activators of IL-2; AID 652025; 360,000 compounds, 0.065% hits; activation, % (series mostly up to about 46 µM); IL-2 activation reporter assay, cell-based qHTS; stimulated with anti-CD3/CD4/CD28 beads; in transgenic mouse T cells; in the data active = activation above about 50%; inconclusive = mostly about 30% to 49%; note: 0% is about no effect
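First, unstimulated transgenic mouse T cells were exposed to compound for 60 min. Next, anti-CD3/anti-CD4-coated beads with anti-CD28 were added. Finally, after 18 h at 37 degrees C, EGFP and DsRed were imaged.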
Giardia killer: Giardia lamblia killing; 340,000 compounds, 0.15% hits; activity change, % at 7.66 µM, hits read low; AID 540267; Giardia lamblia trophozoite viability; in the data active = activity change below about -80%; inconclusive = between about -30% and that limit;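 note: parasites exposed to compound for two days anaerobically before the ATP read; % is set by controls: 0 for no effect and ±100 for the full control effect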
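Giardia trophozoites, 100 cells per well, were exposed to compounds for 48 hrs at 37 deg C under anaerobic conditions; viability was then read as ATP content by bioluminescence after 15-30 min at room temperature.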
* = called active by the depositor; ? = inconclusive; nt = no result shown; [ ] = dose if it differs, or a comment. Unless noted, calls come from the whole dose curve; as a rule, active = well fitted curve in the direction sought with a large enough effect; inconclusive = small, poorly fitted or top-dose-only effect, or another doubt; inactive = no such curve, though single readings can be large; an effect the other way counts as inactive or inconclusive.

SMILES | TrxR1 substrate | mIDH1 inhibitor | TrxR1 inh | BRCA1 expr act | IL2 activator | Giardia killer
Cc1ccc(Cn2c(CNC(=O)CCc3ccccc3)nc3cccnc32)cc1 | -0.3%[57.1 µM] | 16.1% | 20.6%[57.1 µM] | nt | nt | nt
COc1ccc(NC(=O)C2=C(C)Nc3nc(SCc4ccccc4C)nn3C2c2cc(OC)c(O)c(OC)c2)cc1 (stereo not given) | 1.1% | -6.9% | 21.0% | nt | nt | nt
COc1cccc(Cn2c(C)c(CNCc3ccccc3Cl)c(C(=O)O)c2C)c1 | 6.7% | 4.4% | 3.9% | nt | nt | nt
CCOC(=O)c1sc2ccccc2c1S(=O)(=O)Nc1cc(OC)ccc1OC | 4.4%[57.1 µM] | 12.3% | 14.6%[57.1 µM] | nt | nt | nt
CC(C)(C)CC(=O)Nc1nnc(CCc2ccccc2)s1 | -5.2% | -21.3% | 1.2% | ? | -1.0 | 15.5
COc1cccc(NC(=O)c2ccccc2F)c1 | 1.8% | 5.6% | 1.5% | 7.94µM* | -0.3 | -27.8
Cn1c(/C(C#N)=C/c2ccc(O)cc2)nc2ccccc21 | -10.3% | -4.0% | -11.5% | 11.2µM* | -0.5 | -28.4
O=C(N/N=C\c1ccc([N+](=O)[O-])s1)C1COc2ccccc2O1 (stereo not given) | 1.9% | 1.0% | ? | -64.5% | -3.9 | -85.1*
CCOc1cccc(CNc2ccc(O)cc2)c1OCc1ccc(Cl)cc1 | -11.5% | 8.0% | 44.7µM* | -11.3% | -6.1 | 7.4
c1ccc(CCNc2nc(-c3cccnc3)cs2)cc1 | 2.5% | 0.0% | 3.3% | 8.91µM* | 2.6 | -5.6
Cc1cc(C(=O)O)ccc1N/C=C1\CCCC(C)C1=O (stereo not given) | -17.9% | -2.6% | -22.2% | -15.6% | 0.3 | 2.0
O=C(c1ccc2nc(-c3ccco3)c(-c3ccco3)nc2c1)N1CCN(c2ccccc2)CC1 | -10.0% | 0.3% | ? | -57.0% | -0.6 | -2.3
CC(=O)OCCNc1cc(Sc2nc3ccccc3[nH]2)c2nonc2c1[N+](=O)[O-] | -15.4% | 1.8% | -92.1%[11.4 µM] | -102.2% | -2.2 | -9.1
Cc1ccc(C)c(Cn2c(SCC(=O)N(C)Cc3ccccc3)nc3ccccc32)c1 | 4.3%[57.1 µM] | -8.8% | 20.9%[57.1 µM] | -1.1% | nt | nt
CCn1cc2nc(SCc3cccc(C(F)(F)F)c3)n(Cc3ccc(C)cc3)c(=O)c2n1 | -4.9%[57.1 µM] | 12.3% | 21.9%[57.1 µM] | -52.3% | nt | nt
c1ccc(-n2nnc(-c3cccnc3)n2)cc1 | 7.3%[57.1 µM] | -5.3% | 1.0%[57.1 µM] | 7.94µM* | -0.6 | -1.4
O=C(CCNc1ccc(F)cc1)c1ccco1 | -4.5% | 1.5% | 11.2µM* | -39.4% | -0.5 | -19.1
CCOC(=O)c1c(-c2ccc(Br)cc2)csc1NC(=O)c1ccccc1F | 13.6% | -4.0% | 25.3% | nt | nt | nt
CCn1ccc(C(=O)Nc2cccc(Cl)c2)n1 | -7.3% | 0.0% | -5.1% | ? | -1.2 | 4.5
O=C(N/N=C\c1ccc(-c2ccccc2[N+](=O)[O-])o1)C1COc2ccccc2O1 (stereo not given) | -1.8% | 5.3% | -2.3% | -31.0% | 0.0 | -13.3
O=c1c(N2CCN(c3cccc(Cl)c3)CC2)csc2ccccc12 | 1.8%[57.1 µM] | -9.0% | 8.7%[57.1 µM] | nt | nt | nt
O=C(c1cc(COc2cccc(C(F)(F)F)c2)on1)N1C[C@H]2CC[C@H]1C2 | -9.2% | 9.7% | -9.3% | 12.6µM* | -4.9 | 2.7
CCOC(=O)c1ccc(N=Cc2nc(-c3ccccc3)oc2OC(C)=O)cc1 | -1.9% | 0.9% | 2µM* | 12.1% | 2.0 | 20.7
CCOC(=O)c1ccc(NC(=O)c2ccc(NS(C)(=O)=O)cc2)cc1 | -1.9% | 7.3% | -17.3% | -7.1% | 5.8 | -27.3
COc1cccc(NC(=O)Nc2ccc3c(c2)CCC3)c1 | 5.0% | -6.1% | 31.4% | ? | 1.9 | -11.3

High-throughput results deposited in PubChem by National Center for Advancing Translational Sciences (NCATS).
